Calls of active or inactive are those of the source. The calls were made as follows: active = hit-call score of the fitted dose curve at least 0.9, where 1 is the maximum; inactive = score below 0.9.

The source of these data is PubChem BioAssay (EPA / NIEHS).

Chain of CCAAT/enhancer-binding protein beta (Homo sapiens) (P17676 whole entry, looked up): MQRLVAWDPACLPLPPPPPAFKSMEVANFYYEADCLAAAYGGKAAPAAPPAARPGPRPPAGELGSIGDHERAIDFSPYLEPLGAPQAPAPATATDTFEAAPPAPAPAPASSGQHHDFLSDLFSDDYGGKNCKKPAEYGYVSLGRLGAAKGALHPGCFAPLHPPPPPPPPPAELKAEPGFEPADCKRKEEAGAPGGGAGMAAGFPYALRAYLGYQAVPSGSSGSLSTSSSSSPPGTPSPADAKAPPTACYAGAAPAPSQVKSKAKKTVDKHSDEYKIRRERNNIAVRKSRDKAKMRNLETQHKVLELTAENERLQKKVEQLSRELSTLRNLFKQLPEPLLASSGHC

In this test the target is CCAAT/enhancer-binding protein beta (Homo sapiens) (UniProt P17676). Put plainly: ATG_C_EBP_CIS: Attagene CIS-FACTORIAL HepG2 Assay for human CCAAT/Enhancer Binding Protein (C/EBP) beta (AID 2282927). As to conditions: HepG2 Attagene cis-factorial transcription factor reporter; actives raise or lower the signal. How it is done:
ATG_CIS is a cell-based, multiplexed-readout assay that uses HepG2, a human liver cell line, with measurements taken at 24 hours after chemical dosing in a 24-well plate.ATG_C_EBP_CIS is one of 52 assay component(s) measured or calculated from the ATG_CIS assay. It is designed to make measurements of mRNA induction, a form of inducible reporter, as detected with fluorescence intensity signals by Reverse transcription polymerase chain reaction (RT-PCR) and Capillary electrophoresis technology.Data from the assay component ATG_C_EBP_CIS was analyzed into 1 assay endpoint. This assay endpoint, ATG_C_EBP_CIS, was analyzed with bidirectional fitting relative to DMSO as the negative control and baseline of activity. Using a type of inducible reporter, measures of mRNA for gain or loss-of-signal activity can be used to understand the reporter gene at the transcription factor-level as they relate to the gene CEBPB. Furthermore, this assay endpoint can be referred to as a primary readout, because this assay has produced multiple assay endpoints where this one serves a reporter gene function. To generalize the intended target to other relatable targets, this assay endpoint is annotated to the dna binding intended target family, where the subfamily is basic leucine zipper.
Human liver HepG2 cells are transiently transfected with multiple reporter transcription units (MRTUs) in 6-well plates using FuGene 6 reagent (Roche; 3 ml FuGene/1 mg DNA). The MRTU constructs are regulated by a cis-regulating element (promoter). […] A major difference between the CIS and TRANS system is that in CIS activities of endogenous TFs are measured, whereas the TRANS assay evaluates changes in activities of exogenous, chimeric NR-Gal4 proteins. […] At the end of 24 hour incubation, total RNA was isolated using TriZol reagent (Invitrogen). The isolated RNA is then reverse-transcribed using oligo(dT) primer and Mo-MLV reverse transcriptase (Invitrogen) with DNAse I (Ambion) treatment for 30 min. The one-tenth of the produced cDNA was amplified by PCR using Taq DNA polymerase (Invitrogen) and two reporter sequence-specific primers. The PCR products were fluorescently labeled by primer extension with 6-arboxyfluorescein (6-FAM) 5'-labeled reporter sequence-specific primer (2 min at 95 C, 20 s at 68 C and 10 min at 72 C) and these products were digested with 5U of HpaI (New England Biolabs) for 2h at 37 C. The fragments were purified using Qiaquick PCR columns (Qiagen), analyzed on an ABI 3130xL genetic analyzer (Applied Biosystems) with peak positions identified by using a set of X-rhodamine (ROX)-labeled MapMarker1000 molecular weight standards (BioVentures). The raw capillary electrophoresis data was processed using Attagraph software (Attagene).
For the compound `O=C(OCCCCCOC(=O)c1ccccc1)c1ccccc1`, the outcome was inactive.
Still for that read-out and setting: then `CC1=C(/C=C/C(C)=C/C=C/C(C)=C/CO)C(C)(C)CCC1`, with “inactive”.
The same measure, in the same setting: then `CCCCc1ccc2c(n1)[C@@H](c1ccc(OC)cc1C[C@H](C)C(=O)O)[C@H](C(=O)O)[C@H]2c1ccc2c(c1)OCO2`, with “inactive”; and `Cc1nc(-c2ccc3c(c2)CCN(CCC2CCC(NC(=O)/C=C/c4ccc(F)cc4)CC2)CC3)no1` (stereo not given), with “inactive”; and `CCCCC(CC)COC(=O)CC(C(=O)OCC(CC)CCCC)S(=O)(=O)O` (stereo not given), with “inactive”.
For orientation: AC50 means the midpoint of the concentration-response curve, whichever way the signal moves. Regarding `C=CCOC(=O)c1ccccc1C(=O)OCC=C`, the half-maximal activity concentration (AC50) is 26.4 µM (active).
Consider `Cc1ccc(C(C)C)c(O)c1`, for which the result was inactive.
Turning to `COc1ccc(C)cc1N`, the result was inactive.
Same read-out and setting: then `COC(=O)c1ccc(O)cc1`, with “inactive”.
As for `CC(C)(C)c1cc(O)c(C(C)(C)C)cc1O`, the half-maximal activity concentration (AC50) is 89.1 µM (active).
As to `NCC1(Cc2noc(=O)[nH]2)CCCCC1`, the outcome was inactive.
Same read-out and setting: then `CCOC(=O)CCC(=O)OCC`, with “inactive”.
Still for that read-out and setting: then `CN1CCCC1=O`, with “inactive”; and `CCCCCCCCCCCCCCCC`, with “inactive”.
On the same count and under the same terms, then `Nc1ccc(S(=O)(=O)c2ccc(N)cc2)cc1`, with “inactive”.
For the compound `C[C@]12C=CC(=O)C=C1CC[C@@H]1[C@@H]2C(=O)C[C@@]2(C)[C@H]1CC[C@]2(O)C(=O)CO`, the outcome was inactive.
In the case of `COc1cc(-c2nc(NC(=O)c3cc4cc(C)cc(C)c4n3CC(=O)O)sc2CCC2CCCCC2)c(OC)cc1Cl`, the AC50 was 4.79 µM (active).
Consider `O=C(O)CCCCC(=O)O`, for which the result was inactive.
As to `Cc1cc(=O)[nH]c(=S)[nH]1`, the result was inactive.
On to `CC(C)c1ccc(C(=O)N=C(N)N)cc1S(C)(=O)=O`, for which the result was inactive.
The same measure, in the same setting: then `C=CCc1ccc(O)c(OC)c1`, with “inactive”; and `CCCCCCCC=O`, with “inactive”.
Still for that read-out and setting: then `NCCO`, with “inactive”; and `Nc1nc(N)c2nc(CNc3ccc(C(=O)N[C@@H](CCC(=O)O)C(=O)O)cc3)cnc2n1`, with “inactive”; and `O=C(N[C@@H](Cc1ccccc1)[C@@H](O)C(=O)N1C[C@@H](O)[C@@H](O)C1)c1cc2cc(Cl)ccc2[nH]1`, with “inactive”.
As to `COc1cc(/C=C/C(=O)CC(=O)/C=C/c2ccc(O)c(OC)c2)ccc1O`, the outcome was inactive.
With `CCc1c(C(=O)NN2CCCCC2)nn(-c2ccc(Cl)cc2Cl)c1-c1ccc(Br)cc1`, the outcome was inactive.
As for `CCCCOC(=O)CCCCCCCCC(=O)OCCCC`, the outcome was inactive.
Take `CCOc1ccc2c(c1)C(C)=CC(C)(C)N2`: the result was inactive.
Same read-out and setting: then `Cc1cccc([N+](=O)[O-])c1C`, with “inactive”; and `NS(=O)(=O)c1cc2c(cc1Cl)NCNS2(=O)=O`, with “inactive”.
On the same count and under the same terms, then `Nc1ccc2c(c1)C(=O)c1ccccc1C2=O`, with “inactive”; and `CC(CO)OC(C)CO` (stereo not given) (tested in a mixture with another compound), with “inactive”; and `Cc1cc(NC(=O)C(=O)O)cc(C)c1Oc1ccc(O)c2c1CCC2`, with “inactive”.
On the same count and under the same terms, then `Oc1ccc2c(c1)OC[C@@H](N1CCC(O)(c3ccc(F)cc3)CC1)[C@H]2O`, with “inactive”; and `Cc1ccc(C)c(C)c1`, with “inactive”; and `CCCCCCCCCCC`, with “inactive”.
On to `CCCCCCCCCCCCCO`, for which the outcome was inactive.
In the case of `C[Si]1(C)O[Si](C)(C)O[Si](C)(C)O[Si](C)(C)O1`, the outcome was inactive.
On the same count and under the same terms, then `CCCCCC(=O)O`, with “inactive”.
